# Results from PubChem BioAssay (EPA / NIEHS).
# Calls of active or inactive are those of the source. How the source made its calls: active means hit-call score of the fitted dose curve at least 0.9, where 1 is the maximum; inactive means score below 0.9.
# Assay: BSK_MyoF_SRB: Viability Assessment in the BioMAP Diversity Plus: MyoF Assay (AID 2284267)
# Conditions: primary human lung fibroblasts
# Protocol: BSK_MyoF is a cell-based, multiplexed-readout assay that uses lung fibroblasts, […], with measurements taken at 24 hours after chemical dosing in a microplate: 96-well plate.BSK_MyoF_SRB is an assay component measured in the BSK_MyoF assay. It measures 0.1% sulforhodamine related to cell death using Sulforhodamine staining technology.Data from the assay component BSK_MyoF_SRB was analyzed at the endpoint, BSK_MyoF_SRB, in the positive analysis fitting direction relative to DMSO as the negative control and baseline of activity. Using a type of viability reporter, gain or loss-of-signal activity can be used to understand protein changes. To generalize the intended target to other relatable targets, this assay endpoint is annotated to the 'cell morphology' intended target family, where the subfamily is 'cell conformation'.
# The levels of cell surface (or secreted, indicated by the prefix "s") biomarker endpoints were measured by ELISA. Overt cytotoxicity to cells in confluent adherent cultures (all systems other than the BT system) was assessed by measuring total protein levels using sulforhodamine B (SRB) staining in parallel cultures at the time of biomarker measurements, indicated as SRB endpoints. For proliferation assays for adherent cell types, individual cell types are cultured at sub-confluence and relative cell numbers quantified by SRB staining at time points optimized for each system (48 h: 3C and CASM3C systems; 72 h: BT and HDF3CGF systems; 96 h: SAg system). SRB was performed by staining cells with 0.1% SRB after fixation with 10% TCA and reading wells at 560 nm.Viability and proliferation of PBMC (T cells) was quantified by Alamar Blue reduction for the SAg and BT systems. For PBMC viability (referred to as PBMC Cytotoxicity within the assay endpoint names), cells were plated (75,000/well in a 96-well plate) and then chemical samples added for 1 h before addition of activators, SEB and TSST-1 (20 ng/mL final concentration each). Cells were incubated for 90 h. Then, Alamar Blue (20 uL/well) (Invitrogen, Cat DAL1100) was added for 6 h, and the plates were read with a fluorescence microplate reader at 546/580 nm (excitation/emission). For PBMC proliferation, cells were plated and activated as above but incubated for only 16 h prior to addition of Alamar Blue. Plates were read after 6 h.
Structure (SMILES),AC50,outcome
Cc1cc(C(C)(C)c2ccc(O)c(C)c2)ccc1O,13.7 µM (active),–
CCOP(=S)(OCC)OP(=S)(OCC)OCC,–,inactive
O=c1oc2ccccc2c(O)c1C(CC(O)c1ccc(-c2ccc(Br)cc2)cc1)c1ccccc1 (stereo not given),9.02 µM (active),–
CC(C=O)Cc1ccc2c(c1)OCO2 (stereo not given),–,inactive
OC(Cc1ccccc1Cl)(Cn1cncn1)C1(Cl)CC1 (stereo not given),–,inactive
C=CC(Cl)CCl (stereo not given),9.58 µM (active),–
O=S(=O)(c1ccc(Cl)cc1)c1cc(Cl)c(Cl)cc1Cl,–,inactive
CC(C)=CC1C(C(=O)OCc2cccc(Oc3ccccc3)c2)C1(C)C (stereo not given),–,inactive
OC(Cc1ccccc1Cl)(Cn1[nH]cnc1=S)C1(Cl)CC1 (stereo not given),32.2 µM (active),–
Nc1c(Oc2ccccc2)cc(O)c2c1C(=O)c1ccccc1C2=O,–,inactive
CC(C)N(C(=O)CCl)c1ccccc1,3.67 µM (active),–
CCOC(=O)C(SP(=S)(OC)OC)c1ccccc1 (stereo not given),–,inactive
Nc1ccc(N)cc1,–,inactive
Oc1ccc(Cc2ccc(O)cc2)cc1,–,inactive
Cc1ccc2nc3sc(=O)sc3nc2c1,–,inactive
Oc1cccc(-c2ccccc2)c1,31.1 µM (active),–
CCOP(=O)(OCC)OC(=CCl)c1ccc(Cl)cc1Cl,30.4 µM (active),–
CCN(CC)C(=O)C(Cl)=C(C)OP(=O)(OC)OC,–,inactive
Cc1ccccc1OP(=O)(Oc1ccccc1C)Oc1ccccc1C,12.8 µM (active),–
C[C@]12CC[C@@H](O)C[C@@H]1CC[C@@H]1[C@@H]2CC[C@]2(C)C(=O)CC[C@@H]12,–,inactive

Structure (SMILES),AC50,outcome
CCOC(=O)CCN(SN(C)C(=O)Oc1cccc2c1OC(C)(C)C2)C(C)C,–,inactive
O=C1C=CC(=O)c2ccccc21,4.69 µM (active),–
O=S(=O)(C(Cl)(Cl)Cl)C(Cl)(Cl)Cl,3.81 µM (active),–
Cc1ccccc1OP(=O)(Oc1ccccc1)Oc1ccccc1,20 µM (active),–
CCCCN(CCCC)C(=S)[S-].CCCCN(CCCC)C(=S)[S-].[Ni+2],–,inactive
Cc1cc(Cl)ccc1OC(C)C(=O)O (stereo not given),–,inactive
CC(C)(COCC1CO1)COCC1CO1 (stereo not given),–,inactive
Cc1cccc(OP(=O)(Oc2cccc(C)c2)Oc2cccc(C)c2)c1,–,inactive
Cc1cc(Cl)ccc1N,–,inactive
c1ccc2sc(SNC3CCCCC3)nc2c1,–,inactive
O=C(O)COc1cc(Cl)c(Cl)cc1Cl,–,inactive
CC(C)(C)c1cc([N+](=O)[O-])cc(C(C)(C)C)c1O,–,inactive
N#CCCC(Br)(C#N)CBr (stereo not given),14.1 µM (active),–
Oc1c(Br)cc(Br)cc1Br,–,inactive
C#CCOC(=O)/C=C(C)/C=C/CC(C)CCCC(C)C (stereo not given),–,inactive
CC1(C)[C@H](C(=O)O[C@H](C#N)c2cccc(Oc3ccccc3)c2)[C@@H]1/C=C(\Cl)C(F)(F)F,–,inactive
COCC(=O)N(c1c(C)cccc1C)[C@H](C)C(=O)OC,–,inactive
O=C(CCl)NCO,–,inactive
Cc1ccc(OP(=O)(Oc2ccc(C)cc2C)Oc2ccc(C)cc2C)c(C)c1,–,inactive
Cc1c([N+](=O)[O-])c(C)c([N+](=O)[O-])c(C(C)(C)C)c1[N+](=O)[O-],–,inactive
